# Experimental data reported in PubChem BioAssay (NCI).
# Compounds without any hit were thinned out: in the full panel of roughly 79,000, 15% have a hit. Unmarked numbers belong to inactive results. Calls of active or inactive are those of the source. Rule as the data show it: active = growth inhibition above about 70%; inactive = the rest.
# Experiment: NCI Yeast Anticancer Drug Screen. Data for the CLN2oe strain (AID 163);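 also: 0% = growth of vehicle-only control cultures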
# Details: S. cerevisiae CLN2oe strain, stronger effect = higher value
# Experimental: Growth inhibition of yeast strains with defined genetic alterations is measured as a screen for potential anti-cancer activity. Selected strains with alterations in DNA damage repair or cell cycle control were exposed to compounds and growth inhibition was measured relative to vehicle treated controls. The strain used in this assay is CLN2oe
SMILES,growth inhibition (at 1.2 µM),growth inhibition (at 3.7 µM),growth inhibition (at 11.0 µM),growth inhibition (at 33.0 µM),growth inhibition (at 100.0 µM)
CC(=O)Oc1ccc2c(c1)Cc1cc(N=C3C=CC(=O)O3)ccc1-2,2%,23%,94% (active),99% (active),95% (active)
C[C@H](CCC(=O)NN)[C@H]1CC[C@H]2[C@@H]3CC[C@@H]4C[C@H](O)CC[C@]4(C)[C@H]3CC[C@]12C,-4%,2%,5%,2%,16%
COc1ccc(-c2cn(-c3ccc(I)cc3)c3ncnc(N)c23)cc1,-7%,-8%,-2%,9%,4%
O=C(OCCN1CCCCCC1)C(c1ccsc1)C1CCCCC1 (stereo not given),10%,32%,51%,57%,72% (active)
C[Si](C)(C)CNC(=O)OCc1ccccc1,-3%,-3%,7%,4%,5%
Fc1ccc(NC(=S)SCc2ccc(Cl)c(Cl)c2)cc1F,-7%,-10%,-11%,80% (active),97% (active)
O=[N+]([O-])c1ccc([N+]2=NC(c3ccccc3)=NN(c3ccccc3)C2)cc1,-5%,-3%,-2%,2%,40%
COc1cccc2nc3ccccc3nc12,0%,1%,1%,48%,91% (active)
